According to PMC5540273 (PLoS ONE, 2017):

Legend:
Details in all cases: concentration: 1 μM, replicates: in singlicate; n = 1
[1] = system: EPHA4
[2] = system: EPHA5
[3] = system: EPHA6
[4] = system: EPHA7
[5] = system: EPHA8
[6] = system: EPHB1
[7] = system: EPHB2
[8] = system: EPHB3
[9] = system: EPHB4
[10] = system: EPHB6
[11] = system: ERBB2
[12] = system: ERBB3
[13] = system: ERBB4
[14] = system: T1, ERK1
T1 construct: gene MAPK3

[15] = system: T2, ERK2
T2 construct: gene MAPK1

[16] = system: T3, ERK3
T3 construct: gene MAPK6

[17] = system: T4, ERK4
T4 construct: gene MAPK4

[18] = system: T5, ERK5
T5 construct: gene MAPK7

[19] = system: T6, ERK8
T6 construct: gene MAPK15

[20] = system: ERN1
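Note: KINOMEscan kinase panel screen.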

Fc1cc(Cl)ccc1Nc1ccnc2cc(-c3ccc(CN4CCCCC4)o3)ccc12 [GW560116]
%Inh [1]: 0% | %Inh [2]: 0% | %Inh [3]: 24% | %Inh [4]: 0% | %Inh [5]: 30% | %Inh [6]: 12% | %Inh [7]: 10% | %Inh [8]: 0% | %Inh [9]: 12% | %Inh [10]: 51% | %Inh [11]: 1% | %Inh [12]: 31% | %Inh [13]: 4% | %Inh [14]: 0% | %Inh [15]: 0% | %Inh [16]: 0% | %Inh [17]: 8% | %Inh [18]: 0% | %Inh [19]: 0% | %Inh [20]: 0%

Cl.O=C(Nc1cccc(-c2nn3ncccc3c2-c2ccnc(Nc3cccnc3)n2)c1)c1c(F)cccc1F [GSK312879]
%Inh [1]: 1% | %Inh [2]: 0% | %Inh [3]: 1% | %Inh [4]: 7% | %Inh [5]: 27% | %Inh [6]: 13% | %Inh [7]: 0% | %Inh [8]: 0% | %Inh [9]: 12% | %Inh [10]: 10% | %Inh [11]: 95.9% | %Inh [12]: 0% | %Inh [13]: 93.2% | %Inh [14]: 8% | %Inh [15]: 0% | %Inh [16]: 0% | %Inh [17]: 16% | %Inh [18]: 0% | %Inh [19]: 28% | %Inh [20]: 4%

COc1ccc(Nc2nccc(NCCNC(=O)Nc3ccccc3F)n2)cc1 [GSK1379901]
%Inh [1]: 14% | %Inh [2]: 0% | %Inh [3]: 6% | %Inh [4]: 7% | %Inh [5]: 25% | %Inh [6]: 0% | %Inh [7]: 0% | %Inh [8]: 27% | %Inh [9]: 32% | %Inh [10]: 4% | %Inh [11]: 0% | %Inh [12]: 0% | %Inh [13]: 45% | %Inh [14]: 0% | %Inh [15]: 0% | %Inh [16]: 9% | %Inh [17]: 32% | %Inh [18]: 0% | %Inh [19]: 0% | %Inh [20]: 0%

CCCc1ccc(S(=O)(=O)NC2CCN(c3ccnc(Nc4ccc(F)cc4)n3)C2)cc1 (stereo not shown) [GSK1379715]
%Inh [1]: 13% | %Inh [2]: 0% | %Inh [3]: 6% | %Inh [4]: 2% | %Inh [5]: 23% | %Inh [6]: 0% | %Inh [7]: 6% | %Inh [8]: 15% | %Inh [9]: 15% | %Inh [10]: 2% | %Inh [11]: 7% | %Inh [12]: 1% | %Inh [13]: 25% | %Inh [14]: 0% | %Inh [15]: 18% | %Inh [16]: 0% | %Inh [17]: 13% | %Inh [18]: 0% | %Inh [19]: 15% | %Inh [20]: 0%

Nc1ncnc2[nH]c(-c3ccccc3)nc12 [AH5015]
%Inh [1]: 23% | %Inh [2]: 0% | %Inh [3]: 8% | %Inh [4]: 29% | %Inh [5]: 25% | %Inh [6]: 0% | %Inh [7]: 8% | %Inh [8]: 16% | %Inh [9]: 19% | %Inh [10]: 25% | %Inh [11]: 14% | %Inh [12]: 0% | %Inh [13]: 0% | %Inh [14]: 4% | %Inh [15]: 0% | %Inh [16]: 0% | %Inh [17]: 0% | %Inh [18]: 0% | %Inh [19]: 31% | %Inh [20]: 12%

COc1cccc(-c2cc(-c3c[nH]nc3-c3ccccn3)ccn2)c1 [GW680338]
%Inh [1]: 2% | %Inh [2]: 0% | %Inh [3]: 0% | %Inh [4]: 0% | %Inh [5]: 8% | %Inh [6]: 7% | %Inh [7]: 16% | %Inh [8]: 2% | %Inh [9]: 15% | %Inh [10]: 0% | %Inh [11]: 5% | %Inh [12]: 17% | %Inh [13]: 0% | %Inh [14]: 4% | %Inh [15]: 0% | %Inh [16]: 16% | %Inh [17]: 8% | %Inh [18]: 0% | %Inh [19]: 0% | %Inh [20]: 0%

COc1cc2ncn(-c3cc(OCC4CCCO4)c(C(N)=O)s3)c2cc1OC (stereo not shown) [GSK204607]
%Inh [1]: 7% | %Inh [2]: 0% | %Inh [3]: 1% | %Inh [4]: 0% | %Inh [5]: 3% | %Inh [6]: 24% | %Inh [7]: 0% | %Inh [8]: 0% | %Inh [9]: 27% | %Inh [10]: 23% | %Inh [11]: 0% | %Inh [12]: 20% | %Inh [13]: 0% | %Inh [14]: 2% | %Inh [15]: 0% | %Inh [16]: 20% | %Inh [17]: 0% | %Inh [18]: 0% | %Inh [19]: 0% | %Inh [20]: 0%

NC(=O)c1nnc2ccccc2c1N
%Inh [1]: 1% | %Inh [2]: 10% | %Inh [3]: 0% | %Inh [4]: 0% | %Inh [5]: 0% | %Inh [6]: 0% | %Inh [7]: 13% | %Inh [8]: 0% | %Inh [9]: 19% | %Inh [10]: 9% | %Inh [11]: 22% | %Inh [12]: 45% | %Inh [13]: 4% | %Inh [14]: 0% | %Inh [15]: 18% | %Inh [16]: 0% | %Inh [17]: 2% | %Inh [18]: 5% | %Inh [19]: 0% | %Inh [20]: 22%

O=C1NC(=O)C(N2CCc3ccccc32)=C1c1ccccc1Cl [SB-373598]
%Inh [1]: 24% | %Inh [2]: 0% | %Inh [3]: 18% | %Inh [4]: 18% | %Inh [5]: 36% | %Inh [6]: 9% | %Inh [7]: 0% | %Inh [8]: 14% | %Inh [9]: 20% | %Inh [10]: 31% | %Inh [11]: 26% | %Inh [12]: 0% | %Inh [13]: 0% | %Inh [14]: 17% | %Inh [15]: 0% | %Inh [16]: 23% | %Inh [17]: 11% | %Inh [18]: 0% | %Inh [19]: 0% | %Inh [20]: 13%

COc1cc2nccc(Nc3ccc(NC(=O)c4ccc(C)cc4)c(O)c3)c2cc1OC.Cl [GW440132]
%Inh [1]: 0% | %Inh [2]: 0% | %Inh [3]: 3% | %Inh [4]: 2% | %Inh [5]: 5% | %Inh [6]: 6% | %Inh [7]: 0% | %Inh [8]: 12% | %Inh [9]: 10% | %Inh [10]: 19% | %Inh [11]: 14% | %Inh [12]: 0% | %Inh [13]: 9% | %Inh [14]: 0% | %Inh [15]: 2% | %Inh [16]: 13% | %Inh [17]: 3% | %Inh [18]: 0% | %Inh [19]: 1% | %Inh [20]: 29%

Cn1ccc2ncnc(Oc3cccc(C(=O)Nc4ccccc4)c3)c21
%Inh [1]: 4% | %Inh [2]: 16% | %Inh [3]: 0% | %Inh [4]: 0% | %Inh [5]: 0% | %Inh [6]: 0% | %Inh [7]: 0% | %Inh [8]: 0% | %Inh [9]: 9% | %Inh [10]: 0% | %Inh [11]: 18% | %Inh [12]: 18% | %Inh [13]: 0% | %Inh [14]: 0% | %Inh [15]: 21% | %Inh [16]: 0% | %Inh [17]: 4% | %Inh [18]: 5% | %Inh [19]: 6% | %Inh [20]: 29%
